Screens deposited in PubChem by National Center for Advancing Translational Sciences (NCATS).
FBPA Giardia inh = qHTS Assay for Inhibitors of Fructose-1,6-bisphosphate Aldolase from Giardia Lamblia; hit rate 0.71% among 290,000; A8B2U2; purified Giardia FBPA; Potency, µM (series often up to 59.6 µM), inactives show top-dose activity, negative = inhibition, actives largely listed as inhibitors; also: potency is read from the fitted curve at half-maximal effect; nearly all actives have a fitted effect of over 55% in size
Target sequence (A8B2U2 whole entry, looked up): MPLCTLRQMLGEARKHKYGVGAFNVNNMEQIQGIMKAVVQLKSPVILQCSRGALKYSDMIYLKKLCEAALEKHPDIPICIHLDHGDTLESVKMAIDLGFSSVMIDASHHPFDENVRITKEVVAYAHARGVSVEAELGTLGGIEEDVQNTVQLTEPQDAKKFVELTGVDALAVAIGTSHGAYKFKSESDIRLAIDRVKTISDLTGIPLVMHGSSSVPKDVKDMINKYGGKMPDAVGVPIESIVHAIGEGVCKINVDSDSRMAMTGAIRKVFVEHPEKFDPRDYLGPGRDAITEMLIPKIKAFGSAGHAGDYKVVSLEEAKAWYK
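40 nM FBPA preincubated 10 min at RT with compound (up to 57.5 uM final), then substrate plus GAPDH/TPI/NAD/arsenate coupling and diaphorase/resazurin added. Fluorescence read after 20 min at RT, 525/598 nm.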
RE007 growth inh = qHTS Assay for Inhibitors of the HIV-1 protein Vpr | AID 651644, 2012 | S. pombe RE007 Vpr strain, BacTiter-Glo ATP luminescence, 24 h | hit rate 0.21% among 360,000 | Potency, µM (titrated, usually from 92.2 µM), inactives show at the highest dose activity change, negative = less growth, actives largely listed as inhibitors; active = well fitted falling curve with a large enough effect; inconclusive = small, poorly fitted or top-dose-only effect; inactive = no such curve, though single readings can be large or run the other way; also: potency is read from the fitted curve at half-maximal effect; nearly all actives have a fitted effect of over 50% in size
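Fission yeast strain RE007, carrying one chromosomally integrated HIV-1 vpr copy, was seeded at OD 0.01 in PMG+AL medium with 23 nL pinned compound. After 24 h at 30 °C and 99% humidity, viability was read by BacTiter-Glo luminescence.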
FMDV inh = High Throughput Screening for Foot and Mouth Disease Virus Antivirals; AID 1159524, 2015; FMDV antiviral cell-based qHTS; hit rate 1.2% among 410,000; Potency, µM (series often up to 57.9 µM), for the others: at the highest dose activity change, negative = inhibition, actives largely listed as inhibitors; calls by dose curve; tested in HEK293T cells; also: read-out not given here; potency is read from the fitted curve at half-maximal effect; nearly all actives have a fitted effect of over 45% in size
Tb PYK inh = qHTS of Trypanosoma Brucei Inhibitors. hit rate 0.12% among 410,000. pyruvate kinase (Trypanosoma brucei), Q57TT1. Potency, µM (titrated, usually from 76.8 µM), for the others: at the top dose activity, negative = inhibition, usual class: inhibitors. TbPYK enzyme, Kinase-Glo Plus ATP luminescence, 45 min; also: potency is read from the fitted curve at half-maximal effect; nearly all actives have a fitted effect of over 50% in size
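Screened from lowest to highest concentration, compounds were pinned into TbPYK/substrate mixtures, and ADP (130 uM final) was added. Plates sat at room temperature for 45 min prior to Kinase-Glo Plus detection by luminescence.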
Sm TGR inh = qHTS Assay for the Inhibitors of Schistosoma Mansoni Peroxiredoxins | purified TGR, DTNB reduction, TNB absorbance 405 nm | Potency, µM (top dose mostly 114 µM), without a hit: at the highest dose activity change, negative = inhibition, actives largely listed as inhibitors | hit rate 3% among 360,000 | AID 485364, 2010; also: potency is read from the fitted curve at half-maximal effect; nearly all actives have a fitted effect of over 60% in size
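TGR 20 nM + NADPH 100 uM (dispensed conc.), cpd preinc 15 min RT; start with NADPH (500 uM addition) then DTNB (15 mM addition). Kinetic TNB absorbance, 405 nm filter. Four-parameter Hill fit across titration.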
HCMV inh = qHTS Assay for inhibitors of the human cytomegalovirus (HCMV). HFF cells, HCMV-luciferase reporter, 72 h; hits give low values. hit rate 4.5% among 410,000. AID 1259415, 2018. activity change, negative = inhibition, % at 57.5 µM; in the data active = activity change below about -60%; inconclusive = no clear call, values can overlap the other calls; inactive = above about -39%
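Screen run at 2 compound doses on HFFs infected with reporter HCMV, MOI 1 PFU/cell. Luciferase activity from cell lysates at 72 h post infection gave inhibition relative to buffer-only and Salinomycin wells.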
* = called active by the depositor; [ ] = another dose, or the depositor's remark. Rows were chosen to be rich in hits. Some 7.7% of all compounds tested hit in one or more screens of this group. Unless noted, calls follow the shape of the dose curve; as a rule, active = well fitted curve in the direction sought with a large enough effect; inconclusive = small, poorly fitted or top-dose-only effect, or another doubt; inactive = no such curve, though single readings can be large; an effect the other way counts as inactive or inconclusive. % is scaled to controls: 0 for no effect and ±100 for the full control effect.

For O=C(C1CC1)N1CC(=O)N2[C@@H](CO)[C@H](c3ccc(Br)cc3)[C@@H]2C1 the results were HCMV inh -17.
For CCOc1ccc(/C=N/NC(=O)c2ccccc2NC(=O)c2ccc(OC)cc2)cc1 the results were FBPA Giardia inh -3%, RE007 growth inh -18%, FMDV inh -17%, Tb PYK inh -10%, Sm TGR inh 2% and HCMV inh 108.
Screening COC(=O)c1ccc([C@@H]2Nc3c(OC)ccc(C)c3[C@@H]3C=CC[C@@H]32)cc1 returned FMDV inh -6%, Tb PYK inh -11%, Sm TGR inh 3.2µM* and HCMV inh -3.
`O=C(N/N=C/c1ccc(OCc2ccccc2)cc1)c1cccs1` gave FBPA Giardia inh 6%, RE007 growth inh -8%, FMDV inh 49%, Tb PYK inh 6%, Sm TGR inh 0% and HCMV inh 8.
For COc1cccc(C(=O)Nc2cccc(C(=O)OCc3cc(=O)n4nc(C5CC5)sc4n3)c2)c1 the results were FMDV inh inconclusive, Tb PYK inh 3%, Sm TGR inh -7% and HCMV inh 6.
For O=[N+]([O-])c1cc(-c2nc(-c3ccco3)no2)ccc1NCc1ccccc1 the results were FMDV inh 37%, Tb PYK inh -1%, Sm TGR inh 35µM* and HCMV inh 31.
`CCOc1ccc(CNC(=O)c2cc3cc(S(=O)(=O)N4CCCCC4)ccc3n2C)cc1` gave FMDV inh inconclusive, Tb PYK inh 5%, Sm TGR inh 3% and HCMV inh -68*.
COc1ccc2[nH]c3c(c2c1)CCN=C3C was read as FBPA Giardia inh -10%[21.7 µM], RE007 growth inh 14%[18.4 µM], FMDV inh -7%, Tb PYK inh -7%, Sm TGR inh -19% and HCMV inh -92*.
`C=CCN(CC=C)C(=O)c1cc2ccccc2c(=O)o1` gave FBPA Giardia inh 10%, RE007 growth inh -24%, FMDV inh -22%, Tb PYK inh -9%, Sm TGR inh 20% and HCMV inh -63*.
Cc1cc(C)c2nc(Nc3nc(CSc4nc5ccccc5[nH]4)cc(=O)[nH]3)nc(C)c2c1 was read as RE007 growth inh -7%, FMDV inh inconclusive, Tb PYK inh 3% and HCMV inh -65*.
Screening CC(C)(C)NS(=O)(=O)c1ccc(CCC(=O)NCc2ccc3c(c2)OCO3)cc1 returned FBPA Giardia inh -3%, RE007 growth inh 0%, FMDV inh -13%, Tb PYK inh 2%, Sm TGR inh 32µM* and HCMV inh 13.
Cc1nn(C)c2c1c(C(F)(F)F)cc(=O)n2CC(=O)N1CCCCC1C (stereo unspecified) was read as FMDV inh -17%, Tb PYK inh 1%, Sm TGR inh -7% and HCMV inh -7.
CCC(Sc1nnc(-c2ccc(C)c(Cl)c2)n1CC)C(=O)Nc1nccs1 (stereo unspecified) was read as FBPA Giardia inh 8%, RE007 growth inh 29%, FMDV inh 22µM*, Tb PYK inh -24%, Sm TGR inh 6% and HCMV inh inconclusive.
For Cc1ccccc1CS(=O)(=O)c1ncc(Cl)c(C(=O)Nc2ccc(F)cc2)n1 the results were RE007 growth inh -6%, FMDV inh inconclusive, Tb PYK inh 2%, Sm TGR inh 3.5µM* and HCMV inh -98*.
`CCc1noc(C)c1C(=O)N1CCCSC1=Nc1ccccc1` gave RE007 growth inh -6%, FMDV inh 0%, Tb PYK inh -3%, Sm TGR inh 1% and HCMV inh -22.
`Cc1nn(CCc2n[nH]c(=S)n2-c2ccc(F)cc2)c(C)c1[N+](=O)[O-]` gave FBPA Giardia inh -9%, RE007 growth inh 5%, FMDV inh -7%, Tb PYK inh 10µM*, Sm TGR inh -7% and HCMV inh 13.
Screening COc1cc(Cl)c(C)cc1NC(=O)CNC(=O)Cn1ccc2ccccc2c1=O returned FMDV inh 5%, Tb PYK inh -3%, Sm TGR inh -3% and HCMV inh 0.
For CN1[C@@H](C[C@@H](O)c2ccccc2)CCC[C@@H]1C[C@H](O)c1ccccc1 the results were FBPA Giardia inh -4%[21.7 µM].
Screening O=C(NCc1cccs1)C(=O)c1cn(CC(=O)N2CCOCC2)c2ccccc12 returned FBPA Giardia inh 2%, RE007 growth inh 52%, FMDV inh 8%, Tb PYK inh -4%, Sm TGR inh 10% and HCMV inh -96*.
Screening Cc1ccccc1Cn1ccc(=NCc2ccccc2)cc1 returned FBPA Giardia inh 7%, RE007 growth inh -16%, FMDV inh 1%, Tb PYK inh 2%, Sm TGR inh -13% and HCMV inh -98*.
`CN=c1scc(-c2ccc([N+](=O)[O-])cc2)n1/N=C/c1ccco1` gave FBPA Giardia inh 3%, RE007 growth inh -4%, FMDV inh 47%, Tb PYK inh -6%, Sm TGR inh 0% and HCMV inh -87*.
Screening Cc1cccc(CN2CCN(C3CN(CCc4ccccc4)S(=O)(=O)C3)CC2)c1 (stereo unspecified) returned RE007 growth inh -10%, FMDV inh -10%, Tb PYK inh 5% and HCMV inh -63*.
Cc1oc(-c2cccc(Cl)c2)nc1CS(=O)(=O)CC(=O)NC1CC1 was read as FBPA Giardia inh 15%, RE007 growth inh 10%, FMDV inh -3%, Tb PYK inh 6%, Sm TGR inh 40µM* and HCMV inh -18.
Screening F[Si-2](F)(F)(F)(F)F returned Tb PYK inh -5%.
O=C(CSc1ccc(-c2ccco2)nn1)NCc1ccc(Cl)cc1 was read as FBPA Giardia inh -5%, RE007 growth inh -9%, FMDV inh -12%, Tb PYK inh -16%, Sm TGR inh 16µM* and HCMV inh 8.
Screening Cn1c(SCC2CCCO2)nnc1C1CCN(Cc2ccccc2O)CC1 (stereo unspecified) returned FMDV inh -16%.
`CCn1c(=S)sc2c(=O)n(-c3ccccc3)c(=S)[nH]c21` gave FBPA Giardia inh -15%, RE007 growth inh -3%, FMDV inh -23%, Tb PYK inh 0%, Sm TGR inh 22µM* and HCMV inh -94*.
